PubChem BioAssay AID624396 (The Scripps Research Institute Molecular Screening Center, 2012)
Active and inactive are the calls of the source.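 How the source made its calls: active means over 15% of cells apoptotic at 25 µM, or half-maximal dose of 10 µM or lower; inactive means the rest.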

Tested on: MCL1 1780
Assay: pro-apoptotic nuclear morphology in cancer cells – imaging, DAPI staining, cell line panel, probe, mechanism study for MCL1-BIM inhibitor project, late-stage follow-up (AID 624396)
Conditions: at 25 µM, hits give high values

Structure (SMILES): CCN1CCN(C(c2ccc(C(F)(F)F)cc2)c2ccc3cccnc3c2O)CC1 (stereo unspecified)
- apoptosis: 99% (active)
